Reference: PubChem BioAssay (NCATS)
Results filed as inconclusive are left out. The source made the active and inactive calls. Unless noted, calls follow the shape of the dose curve; as a rule, active = well fitted curve in the direction sought with a large enough effect; inconclusive = small, poorly fitted or top-dose-only effect, or another doubt; inactive = no such curve, though single readings can be large; an effect the other way counts as inactive or inconclusive.

How the values were obtained:
[1] = test system: UISO; assay: qHTS assay to identify novel small-molecules to repurpose for Merkel cell carcinoma treatment (AID 1296009); conditions: MCC and control cell lines, CellTiter-Glo viability, 72 h; series mostly up to 46 µM; also: % is scaled to controls: 0 for no effect and ±100 for the full control effect; nearly all actives have a fitted effect of over 60% in size
Summary of the method: (§1)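 CellTiter-Glo luminescence after 72 hr compound exposure at 37 degree celsius gave cell viability. Libraries NPC and MIPE were run as 8- and 11-point dose responses; RLUs normalized to DMSO (negative) and no-cell (cytotoxicity) controls.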

[2] = test system: WaGa; assay: as above; conditions: MCC and control cell lines, CellTiter-Glo viability, 72 h; series mostly up to 46 µM
Summary of the method: as §1

[3] = test system: C33A; assay: Primary qHTS to identify gynecologic anti-cancer compounds using libraries of approved drugs and bioactive compounds (AID 1345084); conditions: Gynecologic cancer cell panel viability, ATPlite luminescence, 48 h; series mostly up to 57.5 µM; also: % is scaled to controls: 0 for no effect and ±100 for the full control effect; nearly all actives have a fitted effect of over 55% in size
Summary of the method: (§2)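 Cytotoxicity screen measuring ATP content by luciferase luminescence. Each compound is applied at five concentrations for 48 h at 37 C with 5% CO2.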

[4] = test system: CASKI; assay: as above; conditions: Gynecologic cancer cell panel viability, ATPlite luminescence, 48 h; series mostly up to 57.5 µM
Summary of the method: as §2

[5] = test system: Es-2; assay: as above; conditions: Gynecologic cancer cell panel viability, ATPlite luminescence, 48 h; series mostly up to 57.5 µM
Summary of the method: as §2

[6] = test system: HeLa; assay: as above; conditions: Gynecologic cancer cell panel viability, ATPlite luminescence, 48 h; series mostly up to 57.5 µM
Summary of the method: as §2

[7] = test system: Hek293T; assay: as above; conditions: Gynecologic cancer cell panel viability, ATPlite luminescence, 48 h, control line for the selectivity index; series mostly up to 57.5 µM
Summary of the method: as §2

[8] = test system: JEG-3; assay: as above; conditions: Gynecologic cancer cell panel viability, ATPlite luminescence, 48 h; series mostly up to 57.5 µM
Summary of the method: as §2

[9] = test system: OV90; assay: as above; conditions: Gynecologic cancer cell panel viability, ATPlite luminescence, 48 h; series mostly up to 57.5 µM
Summary of the method: as §2

[10] = test system: PA-1; assay: as above; conditions: Gynecologic cancer cell panel viability, ATPlite luminescence, 48 h; series mostly up to 57.5 µM
Summary of the method: as §2

[11] = test system: SKOV3; assay: as above; conditions: Gynecologic cancer cell panel viability, ATPlite luminescence, 48 h; series mostly up to 57.5 µM
Summary of the method: as §2

[12] = test system: Tov-21-G; assay: as above; conditions: Gynecologic cancer cell panel viability, ATPlite luminescence, 48 h; series mostly up to 57.5 µM
Summary of the method: as §2

[13] = test system: Tov112D; assay: as above; conditions: Gynecologic cancer cell panel viability, ATPlite luminescence, 48 h; series mostly up to 57.5 µM
Summary of the method: as §2

[14] = Drug repurposing screens with cells derived from glioblastoma tumor samples (AID 1345199); conditions: GBM patient neurospheres viability, ATP luminescence, 48 h; also: % is scaled to controls: 0 for no effect and ±100 for the full control effect; nearly all actives have a fitted effect of over 40% in size
Summary of the method: (§3)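 Primary testing used CD133+ neurospheres from four GBM patients, seven concentrations, 48 h exposure and ATP-based viability; confirmation added three slower-growing patient lines.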

[15] = test system: astro; assay: as above; conditions: viability, ATP luminescence, 48 h; series mostly up to 45.9 µM
Summary of the method: as §3

[16] = test system: CAOV3; assay: Primary qHTS to identify gynecologic anti-cancer compounds using libraries of approved drugs and bioactive compounds (AID 1345084); conditions: Gynecologic cancer cell panel viability, ATPlite luminescence, 48 h; series mostly up to 57.5 µM; also: % is scaled to controls: 0 for no effect and ±100 for the full control effect; nearly all actives have a fitted effect of over 55% in size
Summary of the method: as §2

[17] = molecular target: Nuclear receptor subfamily 1 group I member 2 (Rattus norvegicus) (UniProt Q9R1A7); assay: qHTS assay for small molecule activators of the rat pregnane X receptor (rPXR) signaling pathway (AID 651751; call rule not given here; also: 0% is about no effect); conditions: rPXR reporter cells, luciferase (One-Glo), 24 h
Nuclear receptor subfamily 1 group I member 2 (Rattus norvegicus), sequence (Q9R1A7 whole entry, looked up): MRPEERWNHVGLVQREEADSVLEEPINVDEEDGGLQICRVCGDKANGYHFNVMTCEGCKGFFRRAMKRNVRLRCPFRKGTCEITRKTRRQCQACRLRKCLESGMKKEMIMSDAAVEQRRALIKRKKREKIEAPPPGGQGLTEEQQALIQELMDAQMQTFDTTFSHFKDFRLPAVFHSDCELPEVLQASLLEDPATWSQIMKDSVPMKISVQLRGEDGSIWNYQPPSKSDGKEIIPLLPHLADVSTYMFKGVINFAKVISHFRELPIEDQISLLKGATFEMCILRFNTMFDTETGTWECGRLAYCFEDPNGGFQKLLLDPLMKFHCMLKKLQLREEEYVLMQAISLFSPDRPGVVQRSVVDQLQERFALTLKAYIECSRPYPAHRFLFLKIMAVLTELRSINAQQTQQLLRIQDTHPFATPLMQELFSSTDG

[18] = qHTS assay for small molecule activators of the human pregnane X receptor (PXR) signaling pathway (AID 720659; call rule not given here; also: 0% is about no effect)
[19] = at 45.9 µM (top of the series), tumour line B
[20] = at 45.9 µM (top of the series), tumour line D
[21] = at 46.1 µM (top of the series), tumour line C
[22] = at 46 µM (top of the series), tumour line A

CC(=O)N[C@@H](Cc1ccc(O)cc1)C(=O)O
inactive: outcome [1] | outcome [2] | outcome [3] | outcome [4] | outcome [5] | outcome [6] | outcome [7] | outcome [8] | Potency [9] | outcome [10] | outcome [11] | outcome [12] | outcome [13] | activity, negative = cell killing [14, 19] -9.92% | activity, negative = cell killing [14, 20] -7.49% | activity, negative = cell killing [14, 21] 6.62% | outcome [15]

NC(=O)CCCCC1CCSS1 (stereo not drawn)
inactive: outcome [1] | outcome [2] | outcome [3] | outcome [4] | outcome [5] | outcome [6] | outcome [7] | outcome [8] | Potency [9] | outcome [10] | outcome [11] | outcome [12] | outcome [13] | activity, negative = cell killing [14, 19] -3.9% | activity, negative = cell killing [14, 20] 6.2% | activity, negative = cell killing [14, 22] -23.7% | activity, negative = cell killing [14, 21] 2.37% | outcome [15]

CN/C(=C\[N+](=O)[O-])NCCSCc1csc(CN(C)C)n1
inactive: outcome [1] | outcome [2] | outcome [3] | outcome [4] | outcome [5] | outcome [6] | outcome [7] | outcome [8] | Potency [9] | outcome [10] | outcome [11] | outcome [12] | outcome [13] | activity, negative = cell killing ([14]; at 20 µM (top of the series), tumour line C) -1.68% | activity, negative = cell killing ([14]; at 21.2 µM (top of the series), tumour line B) 0.685% | activity, negative = cell killing ([14]; at 21.2 µM (top of the series), tumour line D) -13.3% | activity, negative = cell killing ([14]; at 21.3 µM (top of the series), tumour line A) -19.6% | outcome [15]

O=C1C(c2[nH]c3ccccc3c2O)=Nc2ccccc21
inactive: outcome [2] | outcome [3] | outcome [16] | outcome [4] | outcome [5] | outcome [6] | outcome [7] | outcome [8] | Potency [9] | outcome [10] | outcome [11] | outcome [12] | outcome [13] | activity, negative = cell killing [14, 19] -10% | activity, negative = cell killing [14, 20] -9.74% | activity, negative = cell killing [14, 22] -34.1% | activity, negative = cell killing [14, 21] -13.3% | outcome [15] | max response [17] 2.85% | outcome [18]
